Experimental data published in PubChem BioAssay (NCATS).
Records with an inconclusive call do not appear. The source made the active and inactive calls. Unless noted, calls come from the whole dose curve; as a rule, active = well fitted curve in the direction sought with a large enough effect; inconclusive = small, poorly fitted or top-dose-only effect, or another doubt; inactive = no such curve, though single readings can be large; an effect the other way counts as inactive or inconclusive.

What was measured:
[1] = Cell Viability - LYMP2-001 (AID 921); note: series mostly up to about 92 µM; nearly all actives have a fitted effect of over 70% in size
In short: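 Steps: seed 2500 lymphoblastoid cells/well; 5 hr, 37 C; add compound; 24 hr, 37 C; CellTiter-Glo reagent, 30 min room temperature; read luminescence. Concentration-response modeled by Hill equation for AC50.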

[2] = MultiTox-Fluor Cytotoxicity Assay - LYMP1-001 - Dead Cells (AID 946)
In short: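 In this qHTS, 15 uM tetraoctylammonium bromide defined 100% and DMSO defined basal activity. Lymphoblastoid cells (LYMP1-001, 2500 per well) received compound for 16 hr at 37 C before a fluorogenic dead-cell substrate readout at 485/520 nm.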

[3] = MultiTox-Fluor Cytotoxicity Assay - LYMP1-001 - Live Cells (AID 947)
[4] = Cell Viability - LYMP1-002 - Assay at 16 hr (AID 948)
In short: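 Seed 2500 LYMP1-002 cells per well in complete medium and hold 5 hr at 37 C. Add compound across a concentration series and incubate 16 hr at 37 C. Add CellTiter-Glo, wait 30 min at room temperature, read luminescence.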

[5] = MultiTox-Fluor Cytotoxicity Assay - LYMP1-002 - Live Cells (AID 955)
In short: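 Read-out is live-cell protease activity (cell-permeant GF-AFC substrate, fluorescence Ex/Em=405/510), where a decrease indicates acute toxicity. Human lymphoblastoid cells were treated 16 hours at 37 C in a concentration series, and AC50 values came from standard Hill modelling.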

[6] = MultiTox-Fluor Cytotoxicity Assay - LYMP1-003 - Dead Cells (AID 961); note: nearly all actives have a fitted effect of over 70% in size
In short: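 Acute toxicity is scored as increased dead-cell protease activity in human lymphoblastoid LYMP1-003 cells after 16 h compound exposure in complete culture medium. Activity is normalized to DMSO basal and 15 uM tetraoctylammonium bromide as full response.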

[7] = MultiTox-Fluor Cytotoxicity Assay - LYMP1-003 - Live Cells (AID 962);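 note: cytotoxic hits lower the live-cell protease signal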
In short: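 qHTS, 1536-well; 2500 cells/well LYMP1-003; 5 hr 37 C settle; cpd 16 hr 37 C; MultiTox-Fluor reagent 60 min RT; live-cell protease fluor. 405/510; Hill-fit AC50; tetraoctylammonium bromide pos. ctrl.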

[8] = Cell Viability - LYMP1-003 - Assay at 24 hr (AID 963)
In short: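 Cells seeded at 2500/well, 5 hr at 37 C; compounds added; 24 hr at 37 C; CellTiter-Glo added, 30 min room temperature; luminescence read. Decrease in ATP taken as cytotoxicity, AC50 from Hill modelling.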

[9] = Cell Viability - LYMP2-013 (AID 970); note: series mostly up to about 92 µM; nearly all actives have a fitted effect of over 55% in size
In short: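 qHTS; 2500 lymphoblastoid cells/well; 5 hr 37 C settle; cpd 24 hr 37 C; CellTiter-Glo, 30 min RT; luminescence. AC50 = Hill fit.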

[10] = Cell Viability - LYMP2-019 (AID 973); note: nearly all actives have a fitted effect of over 55% in size
In short: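 Luminescent ATP read-out (CellTiter-Glo, 30 min room temperature) served as the viability measure after 24 hr treatment of lymphoblastoid cells at 37 C. Concentration-response data were fitted to the Hill equation for AC50.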

[11] = Cell Viability - LYMP2-023 (AID 975);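 note: cellular ATP measured by luciferase luminescence as viability proxy; series mostly up to about 92 µM; nearly all actives have a fitted effect of over 55% in size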
In short: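 2500 cells/well, 5 hr 37 C; cpd 24 hr 37 C; CellTiter-Glo, 30 min RT; luminescence. qHTS conc-response, Hill fit -> AC50. Pos ctrl tetraoctylammonium bromide.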

[12] = Cell Viability - LYMP2-025 (AID 976); note: series mostly up to about 92 µM
In short: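 Seed 2500 LYMP2-025 cells/well; 5 hr at 37 C; add compound; 24 hr at 37 C; add CellTiter-Glo; 30 min RT; read luminescence. AC50 from Hill-modelled concentration-response.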

[13] = Cell Viability - LYMP2-002 (AID 977);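 note: series mostly up to about 92 µM; compound exposure lasted 24 h at 37 °C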
In short: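 Human lymphoblastoid LYMP2-002 cells, 2500 per well, exposed to compounds for 24 h at 37 C in complete medium; viability read as intracellular ATP by CellTiter-Glo luminescence, AC50 from Hill fits.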

[14] = Cell Viability - LYMP2-006 (AID 978); note: series mostly up to about 92 µM; nearly all actives have a fitted effect of over 60% in size
In short: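 Cells are seeded at 2500 per well and rested 5 hr at 37 C. Compounds are added across a concentration series for 24 hr at 37 C, after which ATP is quantified by luciferase luminescence.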

[15] = Cell Viability - LYMP2-008 (AID 980); note: nearly all actives have a fitted effect of over 60% in size
In short: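 qHTS, human lymphoblastoid line, 2500 cells/well; 5 hr preincubation, 24 hr compound, 37 C. CellTiter-Glo ATP luminescence. AC50 via Hill equation. Tetraoctylammonium bromide positive control.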

[16] = Cell Viability - LYMP2-012 (AID 982);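 note: cellular ATP by luciferase luminescence where a drop means cytotoxicity; cells exposed to compound for one day before reading; nearly all actives have a fitted effect of over 55% in size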
[17] = Cell Viability - LYMP2-014 (AID 983); note: series mostly up to about 92 µM; nearly all actives have a fitted effect of over 50% in size
In short: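 Luminescent ATP signal (CellTiter-Glo, 30 min at room temperature) serves as the viability read-out after 24 hr compound exposure at 37 C. Cells were seeded at 2500 per well and settled 5 hr beforehand.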

[18] = Cell Viability - LYMP2-016 (AID 984); note: nearly all actives have a fitted effect of over 55% in size
In short: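 Cells were seeded at 2500 per well and rested 5 hr before a 24 hr compound exposure at 37 C. Viability was then gauged as cellular ATP by luciferase luminescence, with AC50 values fitted to the Hill equation.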

[19] = qHTS assay for cell viability of the p53RE-bla HCT-116 cell line (AID 743292); note: nearly all actives have a fitted effect of over 55% in size
In short: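 CellSensor p53RE-bla HCT-116 cells (4,000/well) pre-incubated 5 h at 37 C, then exposed to compounds in DMSO for 16 h at 37 C. Viability read as ATP content by CellTiter-Glo luminescence after 30 min at room temperature.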

[20] = qHTS assay for small molecule activators of the human pregnane X receptor (PXR) signaling pathway (AID 720659; call rule not given here)

Measured: Potency

CC(C)(c1ccc(OCC2CO2)cc1)c1ccc(OCC2CO2)cc1 (stereo not given)
inactive: all assays above
